An excerpt weighted towards active compounds, which were near 2.8% of everything screened.
HepG2 tox-1 – counter-screen for TGF-b inhibitors: cytotoxicity in HepG2 cells; Potency, µM (doses to about 46.1 µM), for the others: at the top dose activity change, negative = cytotoxicity, most hits filed as cytotoxic; hit rate 0.76% among 410,000; HepG2 CAGA-GFP viability, ATP luminescence, 18 h
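HepG2 CAGA-GFP cells (1000/well, DMEM with 1% FBS) received compound, then TGF-beta at 500 pg/mL final, and were incubated 18 hours at 37 degrees C. Viability was read by CellTiter-Glo luminescence. Media-only wells were set as complete cell-killing and DMSO as no toxicity.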
HTT aggregate – mutant huntingtin aggregation inhibition; hit rate 1.1% among 220,000; PC12 HttQ103-GFP aggregates, Acumen cytometry, 40 h; Potency, µM (highest dose often 46.1 µM), for inactives: top-dose activity change, negative = inhibition, hits mostly inhibitors; note: % is set by controls: 0 for no effect and ±100 for the full control effect; nearly all actives have a fitted effect of over 60% in size
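Aggregates are detected as GFP objects 1–25 µm with signal 6 STDEV over background in lysates of induced PC12 cells. These carry Huntingtin exon 1 with 103 glutamines fused to GFP under an ecdysone promoter; compounds titrated.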
ATXN viability – viability counter-screen for ATXN expression inhibitors; S2 cells (HEK-293 line with an ATXN2-luciferase reporter) viability, CellTiter-Fluor protease fluorescence, 24 h; Potency, µM (series often up to 56.7 µM), hits mostly cytotoxic; hit rate 0.49% among 400,000; AID 651635; note: nearly all actives have a fitted effect of over 40% in size
ATXN2 expr inh – inhibitors of ATXN2 expression; Potency, µM (highest dose often 57 µM), for inactives: top-dose activity change, negative = inhibition, actives largely listed as inhibitors; hit rate 0.72% among 360,000; HEK-293 ATXN2-luciferase reporter, luminescence, 24 h; AID 1745845; note: % is set by controls: 0 for no effect and ±100 for the full control effect; nearly all actives have a fitted effect of over 55% in size
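ATXN2-luciferase reporter cells (luciferase flanked by upstream and downstream ATXN2 gene portions) were treated 24 h at 37 °C with compounds at up to 57 uM. SteadyGlo luminescence gave expression; GF-AFC fluorescence gave viability.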
HTT cytoprotect – protects HTT-Q103 PC12 cells, measured by ATP | PC12 HTT-Q103 induced, cytoprotection, ATP luminescence, 40 h | Potency, µM (top dose mostly 56.4 µM), for the others: cytoprotection (ATP increase), most hits filed as activators | hit rate 0.14% among 230,000 | AID 1471; note: % of control where 0% means no effect; nearly all actives have a fitted effect of over 45% in size
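PC12 cells with ecdysone-inducible HTT exon 1 Q103-GFP, induced with 100 nM tebufenozide and co-treated with library compounds in a dose series (1536-well, 1500 cells/well). Cytoprotection read as ATP content by ATPlite luminescence.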
TGFb SMAD3 inh – TGF-b pathway inhibition | HepG2 CAGA-GFP TGF-b/SMAD3 reporter, GFP fluorescence, 18 h; TGF-beta stimulated, 500 pg/mL final | Potency, µM (series often up to 46.1 µM), for the others: at the top dose activity, negative = inhibition, most hits filed as inhibitors | hit rate 1.2% among 410,000 | AID 588855; note: % is set by controls: 0 for no effect and ±100 for the full control effect; nearly all actives have a fitted effect of over 65% in size
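Per well, imaged GFP fluorescence of HEPG2 CAGA-GFP cells gives the signal; cells get compound, then TGF-beta (500 pg/mL final), 18 h at 37 degrees C; %Activity versus -TGF-beta and +DMSO controls.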
TGFb CAGA inh – TGF-b pathway inhibition, cherry-pick retest | shares compounds with TGFb SMAD3 inh | HepG2 CAGA-GFP TGF-b reporter, GFP fluorescence, 18 h; cells stimulated with TGF-beta, 500 pg/mL | Potency, µM (highest dose often 46.1 µM), without a hit: at the top dose activity, negative = inhibition, hits mostly inhibitors | hit rate 63% among 1,600; note: % is set by controls: 0 for no effect and ±100 for the full control effect; nearly all actives have a fitted effect of over 65% in size
HepG2 tox-2 – counter-screen for TGF-b inhibitors: cytotoxicity in HepG2 cells | shares compounds with TGFb SMAD3 inh | HepG2 CAGA-GFP viability, ATP luminescence, 18 h; cells stimulated with TGF-beta, 500 pg/mL | Potency, µM (series often up to 46.1 µM), inactives show top-dose activity, negative = cytotoxicity, most hits filed as inhibitors | hit rate 27% among 1,600 | AID 720535; note: % is set by controls: 0 for no effect and ±100 for the full control effect; nearly all actives have a fitted effect of over 70% in size
CCL64 TGFb inh – blocks TGF-b signaling in CCL64 reporter cells; shares compounds with TGFb SMAD3 inh; CCL64 CAGA-GFP reporter, TGF-b stimulated, GFP fluorescence, 18 h; Potency, µM (highest dose often 46.1 µM), without a hit: at the highest dose activity, negative = inhibition, hits mostly inhibitors; hit rate 41% among 1,600; note: nearly all actives have a fitted effect of over 65% in size
TGFb COP inh – TGF-b inhibition validated with COP promoter; shares compounds with TGFb SMAD3 inh; HepG2 COP-GFP TGF-b reporter, GFP fluorescence, 18 h; cells stimulated by added recombinant TGF-beta; Potency, µM (series often up to 46.1 µM), for inactives: at the top dose activity, negative = inhibition, hits mostly inhibitors; hit rate 3% among 1,600; note: nearly all actives have a fitted effect of over 70% in size
Active calls of the source: *; ! = a repeat was not active; [ ] = another dose, or the depositor's remark. Calls come from the whole dose curve; as a rule, active = well fitted curve in the direction sought with a large enough effect; inconclusive = small, poorly fitted or top-dose-only effect, or another doubt; inactive = no such curve, though single readings can be large; an effect the other way counts as inactive or inconclusive. Potency is the fitted concentration of half-maximal effect.

How did O=C(c1ccc(Cl)cc1)c1cc([N+](=O)[O-])ccc1N1CCOCC1 do in these assays?
HepG2 tox-1: 11.9%; HTT aggregate: inconclusive; ATXN viability: inactive; ATXN2 expr inh: -27.5%; HTT cytoprotect: -81.9%[10 µM]; TGFb SMAD3 inh: 11.2µM*; TGFb CAGA inh: 7.31µM*; HepG2 tox-2: -2.0%; CCL64 TGFb inh: inconclusive; TGFb COP inh: -3.4%

How did CC(=O)Nc1ccc(N=Cc2c(O)c3ccccc3oc2=O)cc1 do in these assays?
HepG2 tox-1: 1.3%; ATXN viability: inactive; ATXN2 expr inh: -6.0%; TGFb SMAD3 inh: 11.7%

Results for COC(=O)C1=C(C(C)=O)C(c2ccc(C(=O)OC)cc2)n2nnnc2N1 (stereo unspecified) ?
HepG2 tox-1: 7.6%; HTT aggregate: -3.1%[9.22 µM]; ATXN viability: inactive; ATXN2 expr inh: 4.8%; HTT cytoprotect: 8.3%; TGFb SMAD3 inh: 18.3%

What do the screens show for `COc1ccc(OC)c(/C=C2\C=Cc3ccccc32)c1`?
HepG2 tox-1: -38.1%; TGFb SMAD3 inh: inconclusive

How did Cc1ccccc1/C=C/C(=O)c1ccc([N+](=O)[O-])o1 do in these assays?
HepG2 tox-1: -112.8%; ATXN viability: 12.6µM*; ATXN2 expr inh: 12.6µM*; TGFb SMAD3 inh: 3.16µM*; TGFb CAGA inh: 3.26µM*; HepG2 tox-2: 6.51µM*; CCL64 TGFb inh: 4.11µM*; TGFb COP inh: inconclusive

How did CC1=C(C(=O)N(C(C)C)C(C)C)CC(CC(=O)NCCCCc2ccccc2)C(=O)N1Cc1ccc(F)cc1 (stereo unspecified) do in these assays?
HepG2 tox-1: 2.6%; ATXN viability: inconclusive; ATXN2 expr inh: inconclusive; TGFb SMAD3 inh: 7.94µM*; TGFb CAGA inh: inconclusive; HepG2 tox-2: -6.0%; CCL64 TGFb inh: 23.1µM*; TGFb COP inh: -4.3%

How did COc1ccc(Nc2nc(N3CCCC3)nc3ccccc23)c(OC)c1 do in these assays?
HepG2 tox-1: -57.5%; HTT aggregate: inconclusive; ATXN viability: 20µM*; ATXN2 expr inh: 10µM*; HTT cytoprotect: -87.2%[0.074 µM]; TGFb SMAD3 inh: 10µM*; TGFb CAGA inh: inconclusive; HepG2 tox-2: inconclusive; CCL64 TGFb inh: inconclusive; TGFb COP inh: 66.1%

Results for O=C(Nc1cccnc1Cl)c1cnn2c1NC(=C1CC1)C=C2C(F)F ?
HepG2 tox-1: 9.6%; TGFb SMAD3 inh: -1.7%

How did Cn1c(Oc2ccc(F)cc2)c(C=O)c2ccccc21 do in these assays?
HepG2 tox-1: -12.3%; HTT aggregate: -29.8%; ATXN viability: inactive; ATXN2 expr inh: -8.5%; HTT cytoprotect: -49.2%; TGFb SMAD3 inh: -9.5%

What do the screens show for `COc1ccc(C(c2c(O)ccc3ccccc23)N2CCOCC2)c(OC)c1` (stereo unspecified)?
HepG2 tox-1: -113.7%; HTT aggregate: inconclusive; ATXN2 expr inh: -48.3%; HTT cytoprotect: inconclusive; TGFb SMAD3 inh: 6.31µM*; TGFb CAGA inh: inconclusive; HepG2 tox-2: 23.1µM*; CCL64 TGFb inh: inconclusive; TGFb COP inh: inconclusive

What do the screens show for `CCc1nc(Nc2ccncc2)c2oc3ccccc3c2n1`?
HepG2 tox-1: -14.0%; HTT aggregate: inconclusive; ATXN viability: inconclusive; ATXN2 expr inh: inconclusive; HTT cytoprotect: inconclusive; TGFb SMAD3 inh: inconclusive; TGFb CAGA inh: 11.6µM*; HepG2 tox-2: inconclusive; CCL64 TGFb inh: inconclusive; TGFb COP inh: 21.8%

What do the screens show for `O=C(O)CCC1CCC(c2cc(F)ccc2F)(S(=O)(=O)c2ccc(Cl)cc2)CC1` (stereo unspecified)?
ATXN2 expr inh: 25.1%

What do the screens show for `O=c1[nH]c(=O)n(C2C[C@H](O)[C@@H](CO)O2)cc1C(F)(F)F` (stereo partly specified)?
HepG2 tox-1: -4.0%; HTT aggregate: -17.2%; ATXN viability: inconclusive; ATXN2 expr inh: inconclusive; HTT cytoprotect: -59.0%; TGFb SMAD3 inh: -3.1%

What do the screens show for `Cc1nc(CN2CCN(C(=O)CC3(c4ccccc4Cl)CC(=O)N(C)C3=O)CC2)cs1` (stereo unspecified)?
ATXN viability: inactive

Results for CC(C)=CC[C@@H](O)C1=CC(=O)c2c(O)ccc(O)c2C1=O ?
ATXN2 expr inh: inconclusive; HTT cytoprotect: -89.3%

How did OCC1(Cc2ccccc2)CCN(Cc2cnc(-c3ccc(Cl)cc3)nc2)CC1 do in these assays?
HepG2 tox-1: 15.8µM*; HTT aggregate: -3.5%[9.22 µM]; ATXN viability: inactive; ATXN2 expr inh: 22.1%; HTT cytoprotect: 18.6%[10 µM]; TGFb SMAD3 inh: 8.91µM*; TGFb CAGA inh: -10.3%; HepG2 tox-2: inconclusive; CCL64 TGFb inh: 0.3%; TGFb COP inh: 35.6%

What do the screens show for `CC1=C(C(=O)OC2CCCCCC2)C(c2ccccc2Cl)CC(=O)N1` (stereo unspecified)?
HepG2 tox-1: -35.4%; ATXN viability: inactive; ATXN2 expr inh: -0.4%; TGFb SMAD3 inh: inconclusive

Results for Cc1ccc(CNc2ccc(O)cc2)cc1 ?
HepG2 tox-1: -102.8%; HTT aggregate: 15.8%; ATXN viability: inactive; ATXN2 expr inh: 7.0%; HTT cytoprotect: -2.4%[10 µM]; TGFb SMAD3 inh: 10µM*; TGFb CAGA inh: 23.1µM*; HepG2 tox-2: inconclusive; CCL64 TGFb inh: inconclusive; TGFb COP inh: inconclusive

Results for COc1ccc(-c2cccc(NS(=O)(=O)c3cc(C(F)(F)F)ccc3Cl)c2)nn1 ?
HepG2 tox-1: -7.7%; ATXN viability: inactive; ATXN2 expr inh: -6.2%; TGFb SMAD3 inh: inconclusive
